# Test results taken from PubChem BioAssay (NCI).
# Compounds without any hit were thinned out: in the full panel of roughly 83,000, 20% have a hit.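 Activity criterion: percent growth below 10, measured after cells in 96-well plates were exposed to a single compound concentration for 48 hours.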 Values without a mark were called inactive. Active and inactive are the calls of the source.
# Key:
# Assay in all cases: NCI-60 one-dose screen, 48 h (100 = growth as untreated, 0 = no growth, -100 = all killed)
# Settings in all cases: 10 µM unless noted
# DU-145 prostate = system: DU-145 prostate
# K-562 leukemia = system: K-562 leukemia
# MALME-3M melanoma = system: MALME-3M melanoma
# MDA-MB-231 breast = system: MDA-MB-231 breast
# RXF 393 renal = system: RXF 393 renal
# SF-268 CNS = system: SF-268 CNS
# SF-295 CNS = system: SF-295 CNS
# SF-539 CNS = system: SF-539 CNS
# UACC-257 melanoma = system: UACC-257 melanoma
# M14 melanoma = system: M14 melanoma
# HCT-15 colon = system: HCT-15 colon
# HT29 colon = system: HT29 colon
# SNB-75 CNS = system: SNB-75 CNS
# SNB-19 CNS = system: SNB-19 CNS
# PC-3 prostate = system: PC-3 prostate
# SK-MEL-5 melanoma = system: SK-MEL-5 melanoma
# UACC-62 melanoma = system: UACC-62 melanoma
# LOX IMVI melanoma = system: LOX IMVI melanoma
# SK-MEL-28 melanoma = system: SK-MEL-28 melanoma
# U251 CNS = system: U251 CNS
Compound,growth (DU-145 prostate),growth (K-562 leukemia),growth (MALME-3M melanoma),growth (MDA-MB-231 breast),growth (RXF 393 renal),growth (SF-268 CNS) [%],growth (SF-295 CNS) [%],growth (SF-539 CNS),growth (UACC-257 melanoma),growth (M14 melanoma),growth (HCT-15 colon),growth (HT29 colon),growth (SNB-75 CNS) [%],growth (SNB-19 CNS) [%],growth (PC-3 prostate) [%],growth (SK-MEL-5 melanoma),growth (UACC-62 melanoma),growth (LOX IMVI melanoma),growth (SK-MEL-28 melanoma) [%],growth (U251 CNS)
COc1cc2c(cc1C)NC(=O)/C2=C\c1c[nH]c2ccccc12,78.6%,40.6%,75.9%,60.8%,47%,81.6,26.4,69.7%,90%,80.9%,58.4%,35.4%,37.9,84.7,53.3,73.8%,77.9%,44.9%,,
COc1ccc(/C=C2\N=C(c3cccnc3)N(c3ccccc3)NC2=O)cc1,104%,107%,97.4%,92.1%,89.9%,91.9,95.2,103%,102%,92.8%,95.1%,107%,80.6,96.8,74.2,98.7%,,92.7%,129,
COc1ccc(C2=Nn3c(nnc3-c3ccc(Cl)cc3N)SC2)cc1,117%,102%,104%,85.7%,104%,106,94.3,102%,95%,107%,96.1%,110%,85.4,101,95.1,,,89.7%,97.8,92.5%
O=C1CC2(O)CSc3nc(=O)cc(n32)N1 (configuration not stated),115%,111%,99.8%,100%,110%,112,88.8,104%,99.2%,101%,96.5%,103%,98.4,91.6,93.9,99.5%,102%,103%,104,
CC(CN1CCN(C)CC1)CN1c2ccccc2Sc2ccc(C(F)(F)F)cc21 (configuration not stated),61.7%,-31.2% (active),62.9%,27.6%,18.7%,52.2,,67.5%,30%,0.817% (active),6.79% (active),-49.9% (active),45.5,63.1,31.3,-82.7% (active),-40.4% (active),-2.88% (active),22.4,1% (active)
CNC(=O)c1cc(Oc2ccc(NC(=O)c3nc(S(C)(=O)=O)sc3-c3ccc(F)cc3)cc2)ccn1,-57.5% (active),86.8%,94.5%,119%,104%,98.8,95.3,97.4%,65.7%,87.8%,86.4%,4.79% (active),113,84.4,71.1,90.3%,93.3%,45.7%,57.9,
CN1CCN(Cc2ccc(NC(=O)c3cccc(C#Cc4cnc(N)c5ncccc45)c3F)cc2C(F)(F)F)CC1,-72.4% (active),-19.7% (active),-78.9% (active),-74.2% (active),-76.5% (active),67.2,85.3,-29% (active),-61.6% (active),-76.4% (active),-57.2% (active),-55.5% (active),53.9,96.4,30.7,44.1%,55.5%,-88.8% (active),,
Cc1cc(C)c2c(n1)sc1c(Nc3ccc(OCc4ccccc4)cc3)ncnc12,104%,95.2%,88.6%,109%,104%,101,101,107%,106%,108%,100%,103%,108,101,96.2,104%,105%,91.7%,114,
CS(=O)(=O)Nc1cc(-c2cc3ncc(C#N)c(Nc4ccc(Oc5ccccc5)c(Cl)c4)c3s2)cnc1Cl,48.1%,51.5%,74.5%,45.3%,15.9%,52.8,38.4,57.8%,68.2%,50.1%,37.2%,57.6%,39.2,62.8,45.5,,22%,25.9%,62.3,44.6%
